“And” between values parts separate entries of the source, which are not always exact repeats. Equal values may be shown once. The source made the active and inactive calls. Unless noted, the call rests on the fitted dose curve.
What was measured:
[1] = molecular target: Estrogen receptor (Homo sapiens) (UniProt P03372); test: qHTS assay for small molecule antagonists of estrogen receptor alpha signaling (AID 588513; active means well fitted curve in the direction sought with a large enough effect in the signal ratio, with a control signal flat, not every such curve was filed as active; inconclusive means small, poorly fitted or top-dose-only effect, or effect the other way, or a change in a side signal; inactive means no such curve, though single readings can be large or run the other way; the % refers to the signal ratio; further: potency means the concentration at half of the fitted maximal effect)
Chain of Estrogen receptor (Homo sapiens) (P03372 whole entry, looked up): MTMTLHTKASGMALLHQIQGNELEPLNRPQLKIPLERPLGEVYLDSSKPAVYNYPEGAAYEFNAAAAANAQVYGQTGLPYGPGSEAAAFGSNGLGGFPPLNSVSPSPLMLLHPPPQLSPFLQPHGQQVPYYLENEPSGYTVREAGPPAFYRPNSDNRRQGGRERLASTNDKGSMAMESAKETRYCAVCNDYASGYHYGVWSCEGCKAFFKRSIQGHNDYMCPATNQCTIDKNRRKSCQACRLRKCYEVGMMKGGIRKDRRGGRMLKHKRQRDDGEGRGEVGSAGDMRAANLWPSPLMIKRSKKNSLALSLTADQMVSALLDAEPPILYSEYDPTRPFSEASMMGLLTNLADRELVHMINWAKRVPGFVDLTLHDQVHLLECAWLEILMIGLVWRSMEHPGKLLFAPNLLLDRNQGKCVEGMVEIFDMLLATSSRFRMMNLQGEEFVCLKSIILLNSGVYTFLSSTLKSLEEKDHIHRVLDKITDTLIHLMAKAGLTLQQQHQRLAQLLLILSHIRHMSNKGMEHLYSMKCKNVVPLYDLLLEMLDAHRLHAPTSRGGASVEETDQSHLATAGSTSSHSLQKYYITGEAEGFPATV
Procedure, shortened: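 Antagonist-mode qHTS in ER-alpha-UAS-bla HEK 293 cells: compound titration, 0.5nM estradiol for 18 h, CCF4 fluorescence, Hill-derived IC50.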

[2] = molecular target: Estrogen receptor (Homo sapiens) (UniProt P03372); test: qHTS assay for small molecule agonists of estrogen receptor alpha signaling (AID 588514);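 further: 0% = vehicle only and 100% = reference agonist; nearly all actives have a fitted effect of over 70% in size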
Procedure, shortened: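 ER-alpha-UAS-bla GripTite HEK293 cells, 5000/well in 2% charcoal/dextran-stripped FBS medium, treated with compound titrations 18 h at 37 C. CCF4 beta-lactamase read by fluorescence after 2 h RT; normalised to 20 nM 17-beta-estradiol (100%) and DMSO (0%), Hill fit for EC50 and efficacy.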

[3] = molecular target: Vitamin D3 receptor (Homo sapiens) (UniProt P11473); test: qHTS assay for small molecule antagonists of vitamin D receptor signaling (AID 588541); further: potency means the concentration at half of the fitted maximal effect
Chain of Vitamin D3 receptor (Homo sapiens) (P11473 whole entry, looked up): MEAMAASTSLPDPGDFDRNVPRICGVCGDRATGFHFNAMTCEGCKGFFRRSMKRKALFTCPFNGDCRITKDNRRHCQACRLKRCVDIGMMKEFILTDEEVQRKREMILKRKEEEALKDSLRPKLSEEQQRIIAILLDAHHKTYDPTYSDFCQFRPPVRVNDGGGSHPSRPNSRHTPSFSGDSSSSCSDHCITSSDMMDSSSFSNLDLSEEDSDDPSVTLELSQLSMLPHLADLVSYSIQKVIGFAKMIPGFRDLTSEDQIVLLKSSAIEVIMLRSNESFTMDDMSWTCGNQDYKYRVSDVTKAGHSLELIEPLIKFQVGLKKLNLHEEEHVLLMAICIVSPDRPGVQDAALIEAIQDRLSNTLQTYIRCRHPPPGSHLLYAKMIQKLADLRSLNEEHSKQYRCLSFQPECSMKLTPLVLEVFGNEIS
Procedure, shortened: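 VDR-UAS-bla HEK293T cells in 2% charcoal-stripped FBS were stimulated with 1-alpha,25-dihydroxyvitamin D3 (3 nM final) plus compound for 16 h at 37 C. The beta-lactamase CCF4 readout was normalized to 50 nM agonist and DMSO, and Hill fits gave IC50.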

[4] = molecular target: Vitamin D3 receptor (Homo sapiens) (UniProt P11473); test: qHTS assay for small molecule agonists of vitamin D receptor signaling (AID 588543);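 further: 0% = DMSO basal and 100% = reference agonist control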
Procedure, shortened: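 Measured: β-lactamase reporter activity (CCF4, 405 nm excitation, 460/530 nm emission) in HEK293T VDR-UAS-bla cells after 16 h compound exposure at 37 °C. Normalization against 50 nM 1α,25-dihydroxyvitamin D3 and DMSO; Hill-fit EC50.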

[5] = qHTS assay for small molecule antagonists of retinoid X receptor alpha signaling (AID 588546; active means well fitted inhibition curve with a large enough effect in the signal ratio, with a control signal flat, not every such curve was filed as active; inconclusive means small, poorly fitted or top-dose-only effect, or effect the other way, or a change in a side signal; inactive means no such curve, though single readings can be large or run the other way; the % refers to the signal ratio; further: potency means the concentration at half of the fitted maximal effect;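 on max response: cells stimulated with 9-cis-retinoic acid as agonist; on the % scale 0 is the no-effect control and ±100 the full control effect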); details: HEK293T RXRa-UAS-bla, beta-lactamase ratio, antagonist mode; measured here: W530 green channel, cytotoxicity proxy
Procedure, shortened: (§1)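 Beta-lactamase reporter inhibition, read as CCF4 fluorescence ratio (ex 405, em 460/530 nm) after 2 h at RT. HEK293T UAS-bla cells, 2500/well, were stimulated with 9-cis-RA at 500 or 100 nM final alongside test compound for 18 h at 37 C.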

[6] = molecular target: Retinoic acid receptor RXR-alpha (Homo sapiens) (UniProt P19793); test: as above; details: HEK293T RXRa-UAS-bla, beta-lactamase ratio, antagonist mode
Chain of Retinoic acid receptor RXR-alpha (Homo sapiens) (P19793 whole entry, looked up): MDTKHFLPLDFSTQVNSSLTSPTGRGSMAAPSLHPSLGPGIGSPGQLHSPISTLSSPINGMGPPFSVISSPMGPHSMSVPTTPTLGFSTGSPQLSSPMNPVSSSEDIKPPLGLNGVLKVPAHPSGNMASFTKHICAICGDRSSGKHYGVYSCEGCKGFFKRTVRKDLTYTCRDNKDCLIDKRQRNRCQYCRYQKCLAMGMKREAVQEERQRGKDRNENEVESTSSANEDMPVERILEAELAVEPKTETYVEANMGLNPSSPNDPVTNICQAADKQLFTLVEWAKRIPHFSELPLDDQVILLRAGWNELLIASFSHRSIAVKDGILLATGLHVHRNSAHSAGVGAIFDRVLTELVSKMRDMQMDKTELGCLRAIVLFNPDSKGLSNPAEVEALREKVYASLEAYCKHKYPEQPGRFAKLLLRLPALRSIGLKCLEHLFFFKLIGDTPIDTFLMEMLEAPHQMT
Procedure, shortened: as §1

[7] = qHTS assay for small molecule agonists of the antioxidant response element (ARE) signaling pathway measured by Nrf2-dependant transcriptional activity (AID 720636; active means well fitted curve in the direction sought with a large enough effect in the repeat runs; inconclusive means weak or mixed curves; inactive means no such curve, though single readings can be large; an effect the other way counts as inactive or inconclusive; further: potency means the concentration at half of the fitted maximal effect;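 on activation: HepG2 cells with an ARE-driven luciferase reporter; % of control where 0% means no effect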)
Procedure, shortened: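 ONE-Glo luminescence, read 30 min after reagent addition at room temperature, reflected ARE reporter activity in HepG2 cells that had been incubated with compound for 16 hr at 37 C in 1% dialyzed FBS.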

[8] = qHTS assay for small molecule agonists of the antioxidant response element (ARE) signaling pathway measured by Nrf2-dependant transcriptional activity - cell viability counter screen (AID 720653; active means well fitted curve in the direction sought with a large enough effect in the repeat runs; inconclusive means weak or mixed curves; inactive means no such curve, though single readings can be large; an effect the other way counts as inactive or inconclusive; further: on the % scale 0 is the no-effect control and ±100 the full control effect); details: ARE-bla HepG2 viability, CellTiter-Glo ATP luminescence, 16 h; max response: stronger effect = lower value
Procedure, shortened: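 ARE-bla HepG2 cells treated with compounds for 16 h at 37C; this counter screen measures viability as intracellular ATP by CellTiter-Glo luminescence after 30 min at room temperature.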

[9] = molecular target: Glucocorticoid receptor (Homo sapiens) (UniProt P04150); test: qHTS assay for small molecule agonists of glucocorticoid receptor signaling (AID 588532; active means well fitted curve in the direction sought with a large enough effect in the signal ratio, with a control signal flat; inconclusive means small, poorly fitted or top-dose-only effect, or a change in a side signal; inactive means no such curve, though single readings can be large or run the other way; the % refers to the signal ratio;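 further: 100% = dexamethasone at 0.1 µM and 0% = DMSO only wells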); details: HeLa MMTV-bla, beta-lactamase ratio, agonist, 18 h; activation: stronger effect = higher value, percent of dexamethasone control, DMSO zero
Chain of Glucocorticoid receptor (Homo sapiens) (P04150 whole entry, looked up): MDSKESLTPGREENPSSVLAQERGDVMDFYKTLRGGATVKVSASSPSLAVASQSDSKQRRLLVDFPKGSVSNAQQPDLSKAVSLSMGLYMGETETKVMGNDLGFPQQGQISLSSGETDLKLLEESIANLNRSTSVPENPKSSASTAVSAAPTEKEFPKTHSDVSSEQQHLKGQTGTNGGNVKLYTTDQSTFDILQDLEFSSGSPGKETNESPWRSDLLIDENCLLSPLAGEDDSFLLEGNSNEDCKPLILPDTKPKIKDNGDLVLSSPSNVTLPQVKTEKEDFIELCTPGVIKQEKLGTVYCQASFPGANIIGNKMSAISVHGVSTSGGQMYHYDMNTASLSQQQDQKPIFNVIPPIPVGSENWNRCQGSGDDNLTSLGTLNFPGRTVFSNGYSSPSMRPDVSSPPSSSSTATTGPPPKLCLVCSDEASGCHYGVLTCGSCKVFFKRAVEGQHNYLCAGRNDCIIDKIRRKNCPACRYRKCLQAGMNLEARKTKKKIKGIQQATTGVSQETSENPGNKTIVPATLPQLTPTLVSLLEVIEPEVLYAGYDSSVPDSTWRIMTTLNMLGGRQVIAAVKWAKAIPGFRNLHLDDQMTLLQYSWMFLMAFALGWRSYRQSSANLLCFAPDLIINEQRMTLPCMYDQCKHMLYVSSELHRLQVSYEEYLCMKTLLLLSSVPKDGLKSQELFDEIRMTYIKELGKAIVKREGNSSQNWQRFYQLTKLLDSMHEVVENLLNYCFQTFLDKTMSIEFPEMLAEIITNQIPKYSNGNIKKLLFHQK
Procedure, shortened: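 MMTV-bla HeLa beta-lactamase reporter cells in 1% charcoal/dextran FBS medium, compounds up to 92 uM for 18 h at 37 C, CCF4 readout; normalized to 0.1 uM dexamethasone (100%), EC50 and efficacy from Hill fits.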

[10] = molecular target: Peroxisome proliferator-activated receptor delta (Homo sapiens) (UniProt Q03181); test: qHTS assay for small molecule agonists of peroxisome proliferator-activated receptor delta signaling (AID 588534);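 further: 0% = DMSO basal wells and 100% = positive control agonist at 10 µM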
Chain of Peroxisome proliferator-activated receptor delta (Homo sapiens) (Q03181 whole entry, looked up): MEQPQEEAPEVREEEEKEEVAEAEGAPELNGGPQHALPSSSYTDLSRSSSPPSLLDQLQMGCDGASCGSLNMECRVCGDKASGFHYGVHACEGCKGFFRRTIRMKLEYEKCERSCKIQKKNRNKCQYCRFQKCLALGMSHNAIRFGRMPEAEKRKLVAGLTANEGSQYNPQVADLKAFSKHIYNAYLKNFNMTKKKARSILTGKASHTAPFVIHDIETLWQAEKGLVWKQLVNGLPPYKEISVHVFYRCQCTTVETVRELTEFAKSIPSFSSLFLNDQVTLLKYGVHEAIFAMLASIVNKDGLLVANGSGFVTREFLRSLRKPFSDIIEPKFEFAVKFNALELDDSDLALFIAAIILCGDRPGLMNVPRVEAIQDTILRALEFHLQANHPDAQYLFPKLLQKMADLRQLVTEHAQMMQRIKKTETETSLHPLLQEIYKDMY
Procedure, shortened: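 Cells carrying a PPAR-delta beta-lactamase reporter were treated with compounds for 18 h at 37 °C in agonist mode. CCF4 fluorescence was read after 2 h; EC50 and efficacy from Hill fits.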

[11] = molecular target: Thyroid hormone receptor beta (Homo sapiens) (UniProt P10828); test: qHTS assay for small molecule agonists of thyroid hormone receptor beta signaling (AID 588545);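 further: 0% = DMSO only and 100% = 10 nM T3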
Chain of Thyroid hormone receptor beta (Homo sapiens) (P10828 whole entry, looked up): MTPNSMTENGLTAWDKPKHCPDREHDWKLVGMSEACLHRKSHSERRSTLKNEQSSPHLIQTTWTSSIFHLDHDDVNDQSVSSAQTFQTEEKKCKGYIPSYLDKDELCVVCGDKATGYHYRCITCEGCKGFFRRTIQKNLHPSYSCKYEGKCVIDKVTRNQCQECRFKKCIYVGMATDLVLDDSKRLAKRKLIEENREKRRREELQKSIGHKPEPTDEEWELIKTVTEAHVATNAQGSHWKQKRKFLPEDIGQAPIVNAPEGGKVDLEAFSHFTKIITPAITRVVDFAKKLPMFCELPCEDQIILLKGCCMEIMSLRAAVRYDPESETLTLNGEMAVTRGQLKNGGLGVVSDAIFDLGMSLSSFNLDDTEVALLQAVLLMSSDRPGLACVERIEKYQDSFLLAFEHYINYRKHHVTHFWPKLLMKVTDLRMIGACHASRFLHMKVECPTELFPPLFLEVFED
Procedure, shortened: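 TR-UAS-bla GripTite HEK 293 cells (2500/well, medium with 2% charcoal/dextran FBS) were treated in agonist mode for 18 h at 37 C, titrated. Beta-lactamase was read by CCF4 ratio after 2 h; normalized to 10 nM T3 (100%) and DMSO, Hill-fitted for EC50 and efficacy.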

[12] = qHTS assay for small molecule activators of the p53 signaling pathway (AID 651743; active means well fitted activation curve with a large enough effect in the signal ratio, not every such curve was filed as active; inconclusive means small, poorly fitted or top-dose-only effect, or a change in a side signal; the % refers to the signal ratio; further: series mostly up to about 92 µM; % of control where 0% means no effect); details: HCT-116 p53RE-bla, beta-lactamase FRET ratio, 16 h; activation: stronger effect = higher value
Procedure, shortened: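 p53RE-bla HCT-116 cells carrying a beta-lactamase reporter under p53 response elements were exposed to compounds for 16 hours at 37 C. Reporter activity read as fluorescence after 2 hours at room temperature with LiveBLAzer B/G FRET substrate.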

[13] = qHTS assay for small molecule activators of the nuclear factor-kappa B (NF-kB) signaling pathway (AID 651749; active means well fitted activation curve with a large enough effect in the signal ratio; inconclusive means small, poorly fitted or top-dose-only effect, or a change in a side signal; the % refers to the signal ratio; further: series mostly up to about 77 µM; % of control where 0% means no effect); details: NF-kB-bla ME-180 cells, beta-lactamase FRET ratio, 16 h; activation: stronger effect = higher value
Procedure, shortened: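 NF-kB-bla ME-180 cells carrying a beta-lactamase reporter under an NF-kB response element, 2,000 cells/well, exposed to compound for 16 hr at 37C; FRET-based beta-lactamase fluorescence read-out of pathway activation.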

[14] = qHTS assay for environmental chemicals that activate the Aryl hydrocarbon Receptor (AhR) signaling pathway (AID 651777; active means well fitted curve in the direction sought with a large enough effect; inconclusive means small, poorly fitted or top-dose-only effect, or another doubt; inactive means no such curve, though single readings can be large; an effect the other way counts as inactive or inconclusive; further: nearly all actives have a fitted effect of over 15% in size; further: potency means the concentration at half of the fitted maximal effect; on activation: % of control where 0% means no effect); details: 1A2-DRE human hepatoma cells, luciferase, 24 h; activation: stronger effect = higher value
Procedure, shortened: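 Following a 24 hr incubation with test chemicals at 37 C and 5% CO2, 1A2-DRE human hepatoma cells received One-Glo reagent; after 30 min at room temperature, luciferase output reflected CYP1A2 induction via AhR.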

[15] = molecular target: Peroxisome proliferator-activated receptor alpha (Homo sapiens) (UniProt Q07869); test: qHTS assay for small molecule agonists of the peroxisome proliferator-activated receptor alpha (PPARalpha) signaling pathway (AID 651778; active means well fitted curve in the direction sought with a large enough effect; inconclusive means small, poorly fitted or top-dose-only effect, or another doubt; inactive means no such curve, though single readings can be large; an effect the other way counts as inactive or inconclusive; further: % of control where 0% means no effect); details: PathHunter PPARalpha complementation, chemiluminescence, 6 h; max response: stronger effect = higher value
Chain of Peroxisome proliferator-activated receptor alpha (Homo sapiens) (Q07869 whole entry, looked up, the tested form may be a part): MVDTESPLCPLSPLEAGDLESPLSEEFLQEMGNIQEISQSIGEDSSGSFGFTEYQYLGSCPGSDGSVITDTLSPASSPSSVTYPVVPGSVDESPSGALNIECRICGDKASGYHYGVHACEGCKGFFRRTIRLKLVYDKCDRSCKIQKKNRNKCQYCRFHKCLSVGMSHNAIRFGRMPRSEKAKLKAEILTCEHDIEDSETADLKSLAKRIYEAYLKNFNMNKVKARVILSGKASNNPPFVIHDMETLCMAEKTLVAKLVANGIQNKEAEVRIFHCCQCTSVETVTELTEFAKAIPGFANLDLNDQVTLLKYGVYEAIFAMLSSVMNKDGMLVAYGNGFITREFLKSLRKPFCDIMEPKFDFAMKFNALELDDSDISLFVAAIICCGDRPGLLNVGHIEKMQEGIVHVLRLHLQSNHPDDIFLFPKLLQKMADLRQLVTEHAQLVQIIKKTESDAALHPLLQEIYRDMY
Procedure, shortened: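 Enzyme-fragment complementation assay in which ligand-bound PPARalpha translocates and forms an active enzyme that generates chemiluminescence. Cells were plated overnight, exposed to compound for 6 hr at 37 C, and then given detection reagent for 60 min at room temperature.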

[16] = qHTS assay for cell viability of HEK293 cells (AID 743288; active means well fitted curve in the direction sought with a large enough effect; inconclusive means small, poorly fitted or top-dose-only effect, or another doubt; inactive means no such curve, though single readings can be large; an effect the other way counts as inactive or inconclusive; further: on the % scale 0 is the no-effect control and ±100 the full control effect; nearly all actives have a fitted effect of over 50% in size); details: ATP luminescence (CellTiter-Glo), 18 h; max response: stronger effect = lower value
Procedure, shortened: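 Luminescent ATP quantitation served as the viability read-out. Cells (parental HEK293, 2,000/well) received compounds after at least 5 h at 37 C and were exposed for 18 h before a 30 min room-temperature reagent step.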

[17] = qHTS assay for cell viability of the p53RE-bla HCT-116 cell line (AID 743292; active means well fitted curve in the direction sought with a large enough effect; inconclusive means small, poorly fitted or top-dose-only effect, or another doubt; inactive means no such curve, though single readings can be large; an effect the other way counts as inactive or inconclusive; further: on the % scale 0 is the no-effect control and ±100 the full control effect; nearly all actives have a fitted effect of over 55% in size)
Procedure, shortened: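 After plating at 4,000 cells per well and a 5 h rest at 37 C, HCT-116 cells carrying p53RE-bla received test chemicals in DMSO. Sixteen hours later at 37 C, CellTiter-Glo was added and luminescence recorded following 30 min at room temperature.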

[18] = molecular target: Nuclear receptor subfamily 1 group I member 2 (Rattus norvegicus) (UniProt Q9R1A7); test: qHTS assay for small molecule activators of the rat pregnane X receptor (rPXR) signaling pathway (AID 651751; call rule not given here; further: 0% is about no effect); details: rPXR reporter cells, luciferase (One-Glo), 24 h
Chain of Nuclear receptor subfamily 1 group I member 2 (Rattus norvegicus) (Q9R1A7 whole entry, looked up): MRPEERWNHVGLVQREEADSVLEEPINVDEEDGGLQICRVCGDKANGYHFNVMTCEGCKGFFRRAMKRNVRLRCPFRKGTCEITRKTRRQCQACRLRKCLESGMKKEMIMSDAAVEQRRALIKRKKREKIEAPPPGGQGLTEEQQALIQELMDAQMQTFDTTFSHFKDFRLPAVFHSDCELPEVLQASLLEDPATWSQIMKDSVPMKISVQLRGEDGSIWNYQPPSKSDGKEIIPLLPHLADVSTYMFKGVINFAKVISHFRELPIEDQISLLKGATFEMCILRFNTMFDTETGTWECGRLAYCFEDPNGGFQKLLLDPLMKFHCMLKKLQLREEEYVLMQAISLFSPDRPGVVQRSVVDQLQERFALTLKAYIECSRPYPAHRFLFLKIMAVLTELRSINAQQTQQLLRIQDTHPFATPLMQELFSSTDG

[19] = molecular target: Peroxisome proliferator-activated receptor gamma (Homo sapiens) (UniProt P37231); test: qHTS assay for small molecule agonists of peroxisome proliferator-activated receptor gamma signaling (AID 588536; active means well fitted curve in the direction sought with a large enough effect in the signal ratio, with a control signal flat, not every such curve was filed as active; inconclusive means small, poorly fitted or top-dose-only effect, or effect the other way, or a change in a side signal; inactive means no such curve, though single readings can be large or run the other way; the % refers to the signal ratio;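 further: 0% = DMSO basal wells and 100% = rosiglitazone at 2 µM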)
Chain of Peroxisome proliferator-activated receptor gamma (Homo sapiens) (P37231 whole entry, looked up): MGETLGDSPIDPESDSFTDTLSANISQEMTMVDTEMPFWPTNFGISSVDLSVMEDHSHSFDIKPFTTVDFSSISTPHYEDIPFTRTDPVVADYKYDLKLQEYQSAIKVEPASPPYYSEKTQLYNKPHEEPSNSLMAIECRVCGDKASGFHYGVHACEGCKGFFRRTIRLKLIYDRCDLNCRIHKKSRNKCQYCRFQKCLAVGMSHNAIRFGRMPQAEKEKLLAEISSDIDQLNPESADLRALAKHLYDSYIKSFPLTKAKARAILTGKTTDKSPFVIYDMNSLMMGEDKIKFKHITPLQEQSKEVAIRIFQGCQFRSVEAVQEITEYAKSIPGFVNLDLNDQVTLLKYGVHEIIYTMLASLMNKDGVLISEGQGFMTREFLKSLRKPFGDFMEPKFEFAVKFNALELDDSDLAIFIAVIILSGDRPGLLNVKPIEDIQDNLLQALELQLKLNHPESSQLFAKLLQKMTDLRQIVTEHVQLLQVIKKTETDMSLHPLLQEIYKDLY
Procedure, shortened: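 HEK293 UAS-bla reporter line, 1% charcoal/dextran FBS; titration, 16 h, 37 C; CCF4 loading 2 h RT; fluorescence 460/530 nm. Normalized to rosiglitazone 2 uM = 100%, DMSO = 0%.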

[20] = molecular target: Retinoic acid receptor RXR-alpha (Homo sapiens) (UniProt P19793); test: qHTS assay for small molecule agonists of retinoid X receptor alpha signaling (AID 588544); further: potency means the concentration at half of the fitted maximal effect;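 on activation: 0% = DMSO basal wells and 100% = reference agonist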

C=CC(=O)OCC(CO)(COC(=O)C=C)COC(=O)C=C
-17.9%: max response [5]
inactive: Potency [2] | outcome [4] | max response [8] -24.9%
active: Potency [1] 7.94 µM [inconclusive] | Potency [3] 7.08 µM | Potency [6] 5.62 µM | Potency [7] 16.8 µM and 12.2 µM

CS(=O)(=O)c1cc(C(F)(F)F)ccc1C(=O)c1cnoc1C1CC1
-9.9%: max response [5]
inactive: Potency [1] | Potency [2] | activation [9] 11.4% | outcome [10] | Potency [3] | outcome [4] | Potency [11] | max response [6] -4.05% | activation [12] -1.28% | activation [13] 0.439% | activation [14] -0.804% | max response [15] -3.75% | max response [8] -9.62% | max response [16] -14.1% | Potency [17] | max response [18] -4.39%

Clc1ccc([C@@]2(Cn3cncn3)C[C@H](Br)CO2)c(Cl)c1
inactive: Potency [1] | activation [9] 2.56% | Potency [19] | max response [6] -7.83% | activation [12] 0.484% | activation [13] -1.71% | activation [14] 1.22% | max response [15] 0.534% | Potency [7] | max response [8] -1.58% | max response [16] -14.4% | Potency [17]
active: Potency [20] 14.1 µM
-6.47%: max response [5]

CCOC(=O)Nc1cccc(OC(=O)Nc2ccccc2)c1
inactive: Potency [1] | Potency [2] | activation [9] -3.53% | Potency [19] | Potency [3] | outcome [4] | Potency [20] | max response [6] -20.8% | activation [12] -3.18% | activation [13] 0.127% | max response [15] -0.828% | max response [8] -18.4% | max response [16] -5.43% | Potency [17]
0.0057%: max response [5]
active: Potency [14] 44.7 µM

CNC(=O)Oc1cc(C)cc(C(C)C)c1
-5.53%: max response [5]
inactive: Potency [1] | Potency [2] | outcome [10] | Potency [19] | Potency [3] | outcome [4] | Potency [20] | Potency [11] | max response [6] -3.46% | activation [12] 6.05% | activation [14] 0.548% | max response [15] 4.47% | Potency [7] | max response [8] 3.5% | max response [16] -6.56% | Potency [17] | max response [18] -3.71%

Cc1cc(Cl)ccc1OC(C)C(=O)O (stereo not drawn)
-2.86%: max response [5]
inactive: Potency [1] | Potency [2] | Potency [20] | Potency [11] | max response [6] -2.46% | activation [12] -1.95% | activation [13] -2.72% | activation [14] 0.794% | max response [15] 2.19% | Potency [7] | max response [8] -3.1% | max response [16] 0.82% | Potency [17] | max response [18] -0.122%

CSC(=O)c1c(C(F)F)nc(C(F)(F)F)c(C(=O)SC)c1CC(C)C
-14.1%: max response [5]
inactive: Potency [1] | Potency [2] | activation [9] -2.18% | outcome [10] | Potency [19] | Potency [3] | Potency [11] | max response [6] -15.4% | activation [12] -0.469% | activation [14] 1.06% | max response [15] 6.5% | Potency [7] | max response [8] -2.65% | max response [16] -16.9% | Potency [17]

CCOS(=O)(=O)OCC
-7.24%: max response [5]
inactive: Potency [1] | Potency [2] | activation [9] -9.13% | Potency [19] | Potency [3] | outcome [4] | Potency [20] | Potency [11] | max response [6] 4.62% | activation [12] -2.08% | activation [14] -0.0167% | max response [15] -1.06% | Potency [7] | max response [8] -6.17% | max response [16] 1.11% | Potency [17] | max response [18] 3.38%

CCOP(=S)(OCC)Oc1ccc(S(C)=O)cc1 (stereo not drawn)
inactive: Potency [1] | Potency [2] | outcome [10] | Potency [19] | Potency [3] | outcome [4] | Potency [20] | max response [6] -34.4% | activation [14] 14.8% | max response [15] -1.54% | Potency [7] | max response [8] 6.57% | max response [16] -11.8% | Potency [17] | max response [18] 7.38%
-3.81%: max response [5]

CCCN(CC)CC1COC2(CCC(C(C)(C)C)CC2)O1 (stereo not drawn)
-13.8%: max response [5]
inactive: Potency [1] | Potency [2] | activation [9] 11.4% | outcome [10] | Potency [3] | outcome [4] | Potency [20] | Potency [11] | max response [6] -5.06% | activation [12] -4.98% | activation [13] -1.56% | activation [14] -1.94% | max response [15] 0.269% | Potency [7] | max response [8] -11.5% | max response [16] -13.1% | Potency [17] | max response [18] -3.48%

CCc1ccc(C(=O)NN(C(=O)c2cc(C)cc(C)c2)C(C)(C)C)cc1
inactive: Potency [1] | Potency [2] | activation [9] -6.89% | outcome [10] | Potency [19] | outcome [4] | Potency [20] | Potency [11] | activation [12] 3.11% | activation [13] -3.3% | activation [14] 1.38% | max response [15] -0.946% | Potency [7] | max response [8] -4.5% | max response [16] -11.8% | Potency [17]

— PubChem BioAssay (NCATS)
